{"source": "paper PMC11006913", "experiment_in_all_cases": "PBM; 200 nM protein, PBS", "conditions_in_all_cases": "dsDNA, one strand shown", "key": {"[1]": {"target": "CRX (Homo sapiens, UniProt O43186 26-111)", "sequence (O43186 26-111)": "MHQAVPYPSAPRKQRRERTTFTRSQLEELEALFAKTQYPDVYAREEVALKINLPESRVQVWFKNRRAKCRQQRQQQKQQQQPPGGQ"}, "[2]": {"target": "ALX4 (Homo sapiens, UniProt Q9H161 200-286)", "sequence (Q9H161 200-286)": "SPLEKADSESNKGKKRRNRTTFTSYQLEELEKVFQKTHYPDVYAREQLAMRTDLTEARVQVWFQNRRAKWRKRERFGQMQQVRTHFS"}, "[3]": {"target": "ALX4 (Homo sapiens, UniProt Q9H161 200-286, Q225E)", "sequence (Q9H161 200-286 Q225E)": "as the sequence (Q9H161 200-286) above, with Q26E counted along it"}, "[4]": {"target": "CRX (Homo sapiens, UniProt O43186 26-111, E42D)", "sequence (O43186 26-111 E42D)": "as the sequence (O43186 26-111) above, with E17D counted along it"}, "[5]": {"target": "CRX (Homo sapiens, UniProt O43186 26-111, R41L)", "sequence (O43186 26-111 R41L)": "as the sequence (O43186 26-111) above, with R16L counted along it"}, "[6]": {"target": "HOXA2 (Homo sapiens, UniProt O43364 129-215, R185T)", "sequence (O43364 129-215 R185T)": "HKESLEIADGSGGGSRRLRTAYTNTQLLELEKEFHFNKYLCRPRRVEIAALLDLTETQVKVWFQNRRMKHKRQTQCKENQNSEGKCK"}, "[7]": {"target": "PITX2 (Homo sapiens, UniProt Q99697 72-157)"}, "[8]": {"target": "HOXA2 (Homo sapiens, UniProt O43364 129-215, Y150S)", "sequence (O43364 129-215 Y150S)": "as the sequence (O43364 129-215 R185T) above, with Y22S, T57R counted along it"}, "[9]": {"target": "HOXA2 (Homo sapiens, UniProt O43364 129-215)", "sequence (O43364 129-215)": "as the sequence (O43364 129-215 R185T) above, with T57R counted along it"}, "[10]": {"target": "T1, NKX2-6 (Homo sapiens, UniProt A6NCS4 118-204, R150C)", "T1 sequence": "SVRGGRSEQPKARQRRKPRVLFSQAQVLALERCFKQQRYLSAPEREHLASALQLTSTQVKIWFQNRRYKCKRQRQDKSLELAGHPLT"}, "[11]": {"target": "NKX3-2 (Homo sapiens, UniProt P78367 192-278, P234S)", "sequence (P78367 192-278 P234S)": "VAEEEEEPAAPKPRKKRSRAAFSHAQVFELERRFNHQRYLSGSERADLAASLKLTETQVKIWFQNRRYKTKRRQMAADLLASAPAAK"}, "[12]": {"target": "NKX3-2 (Homo sapiens, UniProt P78367 192-278)", "sequence (P78367 192-278)": "as the sequence (P78367 192-278 P234S) above, with S43P counted along it"}, "[13]": {"target": "ALX1 (Homo sapiens, UniProt Q15699 118-204, L144V)", "sequence (Q15699 118-204 L144V)": "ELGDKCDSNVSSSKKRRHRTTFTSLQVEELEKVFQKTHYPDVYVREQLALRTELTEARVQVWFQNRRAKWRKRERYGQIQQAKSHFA"}, "[14]": {"target": "ALX1 (Homo sapiens, UniProt Q15699 118-204, L144R)", "sequence (Q15699 118-204 L144R)": "as the sequence (Q15699 118-204 L144V) above, with V27R counted along it"}, "[15]": {"target": "ALX1 (Homo sapiens, UniProt Q15699 118-204)", "sequence (Q15699 118-204)": "as the sequence (Q15699 118-204 L144V) above, with V27L counted along it"}, "[16]": {"target": "MSX2 (Homo sapiens, UniProt P35548 130-214, R199I)", "sequence (P35548 130-214 R199I)": "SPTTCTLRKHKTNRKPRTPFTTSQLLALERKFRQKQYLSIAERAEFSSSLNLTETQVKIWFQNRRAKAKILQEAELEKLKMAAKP"}, "[17]": {"target": "MSX2 (Homo sapiens, UniProt P35548 130-214)", "sequence (P35548 130-214)": "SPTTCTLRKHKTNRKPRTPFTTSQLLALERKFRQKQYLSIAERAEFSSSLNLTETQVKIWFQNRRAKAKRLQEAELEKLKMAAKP"}, "[18]": {"target": "MSX2 (Homo sapiens, UniProt P35548 130-214, F161Y)", "sequence (P35548 130-214 F161Y)": "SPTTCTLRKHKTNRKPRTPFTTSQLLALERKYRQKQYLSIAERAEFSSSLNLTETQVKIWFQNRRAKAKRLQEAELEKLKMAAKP"}}, "data": [{"sequence": "CACCGGAG", "values": [{"measurement": "binding signal", "setting": "[1]", "value": "8.14 upbm affinity estimate (log intensity, higher = more binding, comparable within an allelic series)"}, {"measurement": "binding signal", "setting": "[2]", "value": "8.15 upbm affinity estimate (log intensity, higher = more binding, comparable within an allelic series)"}, {"measurement": "binding signal", "setting": "[3]", "value": "8.15 upbm affinity estimate (log intensity, higher = more binding, comparable within an allelic series)"}, {"measurement": "binding signal", "setting": "[4]", "value": "8.3 upbm affinity estimate (log intensity, higher = more binding, comparable within an allelic series)"}, {"measurement": "binding signal", "setting": "[5]", "value": "8.27 upbm affinity estimate (log intensity, higher = more binding, comparable within an allelic series)"}]}, {"sequence": "AGGATTAG", "values": [{"measurement": "binding signal", "setting": "[1]", "value": "13.5 upbm affinity estimate (log intensity, higher = more binding, comparable within an allelic series)"}, {"measurement": "binding signal", "setting": "[6]", "value": "9.36 upbm affinity estimate (log intensity, higher = more binding, comparable within an allelic series)"}, {"measurement": "binding signal", "setting": "[4]", "value": "13.5 upbm affinity estimate (log intensity, higher = more binding, comparable within an allelic series)"}, {"measurement": "binding signal", "setting": "[7]", "value": "13.2 upbm affinity estimate (log intensity, higher = more binding, comparable within an allelic series)"}, {"measurement": "binding signal", "setting": "[8]", "value": "10.7 upbm affinity estimate (log intensity, higher = more binding, comparable within an allelic series)"}, {"measurement": "binding signal", "setting": "[5]", "value": "13.3 upbm affinity estimate (log intensity, higher = more binding, comparable within an allelic series)"}, {"measurement": "binding signal", "setting": "[9]", "value": "9.15 upbm affinity estimate (log intensity, higher = more binding, comparable within an allelic series)"}]}, {"sequence": "CTAACTCC", "values": [{"measurement": "binding signal", "setting": "[1]", "value": "9.81 upbm affinity estimate (log intensity, higher = more binding, comparable within an allelic series)"}, {"measurement": "binding signal", "setting": "[4]", "value": "9.62 upbm affinity estimate (log intensity, higher = more binding, comparable within an allelic series)"}]}, {"sequence": "GACGCGCC", "values": [{"measurement": "binding signal", "setting": "[1]", "value": "8.22 upbm affinity estimate (log intensity, higher = more binding, comparable within an allelic series)"}, {"measurement": "binding signal", "setting": "[10]", "value": "9.4 upbm affinity estimate (log intensity, higher = more binding, comparable within an allelic series)"}, {"measurement": "binding signal", "setting": "[4]", "value": "8.15 upbm affinity estimate (log intensity, higher = more binding, comparable within an allelic series)"}, {"measurement": "binding signal", "setting": "[11]", "value": "10.5 upbm affinity estimate (log intensity, higher = more binding, comparable within an allelic series)"}, {"measurement": "binding signal", "setting": "[5]", "value": "8.22 upbm affinity estimate (log intensity, higher = more binding, comparable within an allelic series)"}, {"measurement": "binding signal", "setting": "[12]", "value": "10.5 upbm affinity estimate (log intensity, higher = more binding, comparable within an allelic series)"}]}, {"sequence": "GGGGCTTA", "values": [{"measurement": "binding signal", "setting": "[1]", "value": "12.8 upbm affinity estimate (log intensity, higher = more binding, comparable within an allelic series)"}, {"measurement": "binding signal", "setting": "[4]", "value": "12.7 upbm affinity estimate (log intensity, higher = more binding, comparable within an allelic series)"}, {"measurement": "binding signal", "setting": "[7]", "value": "12.4 upbm affinity estimate (log intensity, higher = more binding, comparable within an allelic series)"}]}, {"sequence": "TAATCTCA", "values": [{"measurement": "binding signal", "setting": "[1]", "value": "12.7 upbm affinity estimate (log intensity, higher = more binding, comparable within an allelic series)"}, {"measurement": "binding signal", "setting": "[4]", "value": "12.7 upbm affinity estimate (log intensity, higher = more binding, comparable within an allelic series)"}, {"measurement": "binding signal", "setting": "[7]", "value": "12.4 upbm affinity estimate (log intensity, higher = more binding, comparable within an allelic series)"}, {"measurement": "binding signal", "setting": "[5]", "value": "12.4 upbm affinity estimate (log intensity, higher = more binding, comparable within an allelic series)"}]}, {"sequence": "AGTTTATC", "values": [{"measurement": "binding signal", "setting": "[1]", "value": "10.5 upbm affinity estimate (log intensity, higher = more binding, comparable within an allelic series)"}, {"measurement": "binding signal", "setting": "[4]", "value": "10.3 upbm affinity estimate (log intensity, higher = more binding, comparable within an allelic series)"}, {"measurement": "binding signal", "setting": "[13]", "value": "7.91 upbm affinity estimate (log intensity, higher = more binding, comparable within an allelic series)"}, {"measurement": "binding signal", "setting": "[14]", "value": "8.01 upbm affinity estimate (log intensity, higher = more binding, comparable within an allelic series)"}, {"measurement": "binding signal", "setting": "[5]", "value": "10.2 upbm affinity estimate (log intensity, higher = more binding, comparable within an allelic series)"}, {"measurement": "binding signal", "setting": "[15]", "value": "8.04 upbm affinity estimate (log intensity, higher = more binding, comparable within an allelic series)"}]}, {"sequence": "ACCTCCCA", "values": [{"measurement": "binding signal", "setting": "[1]", "value": "8.37 upbm affinity estimate (log intensity, higher = more binding, comparable within an allelic series)"}, {"measurement": "binding signal", "setting": "[4]", "value": "8.4 upbm affinity estimate (log intensity, higher = more binding, comparable within an allelic series)"}, {"measurement": "binding signal", "setting": "[7]", "value": "8.05 upbm affinity estimate (log intensity, higher = more binding, comparable within an allelic series)"}, {"measurement": "binding signal", "setting": "[5]", "value": "8.28 upbm affinity estimate (log intensity, higher = more binding, comparable within an allelic series)"}]}, {"sequence": "CCGGATTA", "values": [{"measurement": "binding signal", "setting": "[1]", "value": "13.5 upbm affinity estimate (log intensity, higher = more binding, comparable within an allelic series)"}, {"measurement": "binding signal", "setting": "[4]", "value": "13.6 upbm affinity estimate (log intensity, higher = more binding, comparable within an allelic series)"}, {"measurement": "binding signal", "setting": "[7]", "value": "13.1 upbm affinity estimate (log intensity, higher = more binding, comparable within an allelic series)"}, {"measurement": "binding signal", "setting": "[5]", "value": "13.5 upbm affinity estimate (log intensity, higher = more binding, comparable within an allelic series)"}]}, {"sequence": "AGGATTAC", "values": [{"measurement": "binding signal", "setting": "[1]", "value": "13.1 upbm affinity estimate (log intensity, higher = more binding, comparable within an allelic series)"}, {"measurement": "binding signal", "setting": "[4]", "value": "13 upbm affinity estimate (log intensity, higher = more binding, comparable within an allelic series)"}, {"measurement": "binding signal", "setting": "[7]", "value": "12.9 upbm affinity estimate (log intensity, higher = more binding, comparable within an allelic series)"}, {"measurement": "binding signal", "setting": "[5]", "value": "13 upbm affinity estimate (log intensity, higher = more binding, comparable within an allelic series)"}]}, {"sequence": "CGCGCCAG", "values": [{"measurement": "binding signal", "setting": "[1]", "value": "8.61 upbm affinity estimate (log intensity, higher = more binding, comparable within an allelic series)"}, {"measurement": "binding signal", "setting": "[4]", "value": "8.52 upbm affinity estimate (log intensity, higher = more binding, comparable within an allelic series)"}, {"measurement": "binding signal", "setting": "[16]", "value": "9.5 upbm affinity estimate (log intensity, higher = more binding, comparable within an allelic series)"}, {"measurement": "binding signal", "setting": "[17]", "value": "9.73 upbm affinity estimate (log intensity, higher = more binding, comparable within an allelic series)"}, {"measurement": "binding signal", "setting": "[18]", "value": "9.71 upbm affinity estimate (log intensity, higher = more binding, comparable within an allelic series)"}, {"measurement": "binding signal", "setting": "[5]", "value": "8.44 upbm affinity estimate (log intensity, higher = more binding, comparable within an allelic series)"}]}, {"sequence": "GCGGATTA", "values": [{"measurement": "binding signal", "setting": "[1]", "value": "13.6 upbm affinity estimate (log intensity, higher = more binding, comparable within an allelic series)"}, {"measurement": "binding signal", "setting": "[4]", "value": "13.7 upbm affinity estimate (log intensity, higher = more binding, comparable within an allelic series)"}, {"measurement": "binding signal", "setting": "[7]", "value": "13.3 upbm affinity estimate (log intensity, higher = more binding, comparable within an allelic series)"}, {"measurement": "binding signal", "setting": "[5]", "value": "13.6 upbm affinity estimate (log intensity, higher = more binding, comparable within an allelic series)"}]}, {"sequence": "GTTGGCCA", "values": [{"measurement": "binding signal", "setting": "[1]", "value": "8.35 upbm affinity estimate (log intensity, higher = more binding, comparable within an allelic series)"}, {"measurement": "binding signal", "setting": "[4]", "value": "8.33 upbm affinity estimate (log intensity, higher = more binding, comparable within an allelic series)"}, {"measurement": "binding signal", "setting": "[7]", "value": "8.06 upbm affinity estimate (log intensity, higher = more binding, comparable within an allelic series)"}, {"measurement": "binding signal", "setting": "[5]", "value": "8.24 upbm affinity estimate (log intensity, higher = more binding, comparable within an allelic series)"}]}, {"sequence": "CGGCTTAA", "values": [{"measurement": "binding signal", "setting": "[1]", "value": "12.9 upbm affinity estimate (log intensity, higher = more binding, comparable within an allelic series)"}, {"measurement": "binding signal", "setting": "[4]", "value": "12.8 upbm affinity estimate (log intensity, higher = more binding, comparable within an allelic series)"}, {"measurement": "binding signal", "setting": "[7]", "value": "12.5 upbm affinity estimate (log intensity, higher = more binding, comparable within an allelic series)"}]}, {"sequence": "AGATTATC", "values": [{"measurement": "binding signal", "setting": "[1]", "value": "13.2 upbm affinity estimate (log intensity, higher = more binding, comparable within an allelic series)"}, {"measurement": "binding signal", "setting": "[4]", "value": "13.1 upbm affinity estimate (log intensity, higher = more binding, comparable within an allelic series)"}, {"measurement": "binding signal", "setting": "[7]", "value": "12.5 upbm affinity estimate (log intensity, higher = more binding, comparable within an allelic series)"}, {"measurement": "binding signal", "setting": "[5]", "value": "13.2 upbm affinity estimate (log intensity, higher = more binding, comparable within an allelic series)"}]}]}
